Laboratory results reported in PubChem BioAssay AID2540 (Sanford-Burnham Center for Chemical Genomics, 2010).
Screen size: about 330,000 compounds; about 4,100 (1.2%) were called active. No stated cut-off is given here; in the data, active means inhibition above about 50%; inactive means the rest. This excerpt belongs to a sample that is enriched for actives.

biological target: Sentrin-specific protease 8 (Homo sapiens) (UniProt Q96LD8); assay: blockers of human SENP8 peptidase activity – biochemical, luminescence, primary screen (AID 2540); conditions: purified SENP8, Z-RLRGG-aminoluciferin cleavage, at 10 µM, active compounds read high
Sequence (Q96LD8 whole entry, looked up): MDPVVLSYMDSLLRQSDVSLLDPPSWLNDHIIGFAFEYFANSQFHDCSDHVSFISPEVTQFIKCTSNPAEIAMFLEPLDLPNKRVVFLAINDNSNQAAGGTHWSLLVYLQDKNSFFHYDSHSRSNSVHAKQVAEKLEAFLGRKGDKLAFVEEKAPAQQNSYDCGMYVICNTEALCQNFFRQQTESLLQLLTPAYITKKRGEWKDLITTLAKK

| SMILES | inhibition |
| --- | --- |
| COc1ccc(/C=N/NC(=O)c2cc(-c3cccc(C)c3)nc3ccccc23)cc1O | 10.3% (inactive) |
| COc1cc(/C=N/NC(=O)CCc2n[nH]c(=O)[nH]c2=O)ccc1O | 1.52% (inactive) |
| Cc1nnc2n1N=C(c1ccccc1)CS2 | 1.54% (inactive) |
| COc1ccc(OC)c2sc(NC(=O)C3COc4ccccc4O3)nc12 (stereo not given) | -14.6% (inactive) |
| COc1ccc(Br)cc1CN(C)CC(=O)Nc1cc([N+](=O)[O-])ccc1OC | -6.64% (inactive) |
| O=C(CN1C(=O)NC2(CCOc3ccccc32)C1=O)Nc1cccc([N+](=O)[O-])c1 (stereo not given) | 7.44% (inactive) |
| COc1cc(C#Cc2ccc3cc(CCCO)oc(=O)c3c2)cc(OC)c1 | 69.6% (active) |
| Cc1cc(C(F)(F)F)nn1CC(=O)N1CCCC1 | -6.86% (inactive) |
| Clc1ccccc1SCc1nc2ccccc2[nH]1 | 14.7% (inactive) |
| CC(C)(C)c1cc(C(=O)N/N=C/c2ccc([N+](=O)[O-])s2)n[nH]1 | 20.8% (inactive) |
| O=c1c2c(nc3cc(-c4cccc(Cl)c4)[nH]n13)CCCC2 | 61.8% (active) |
| CCCCCc1ccc(-c2ccc(C(=O)O)cc2)nc1 | 92.4% (active) |
| CC(C)N(C(=O)Cn1c(SCC(=O)N2CCN(c3ccccc3)CC2)nc2ccccc21)C(C)C | 3.06% (inactive) |
| O=C(CNS(=O)(=O)c1ccc(Br)s1)NCc1ccc2c(c1)OCO2 | -11.1% (inactive) |
| Cc1nc2cc(NC(=O)Nc3cccc(F)c3)ccc2n1C | 90.8% (active) |
| Cc1ccc(CCCOC(=O)C[N+]2(C)CCCCC2)cc1 | 7.71% (inactive) |
| Cc1c(Cl)cccc1NC(=O)NCc1ccc(C)n1C | -0.511% (inactive) |
| Cc1cn(C)c(=O)n(C)c1=O | -18.1% (inactive) |
| COc1ccc(-c2csc(NC(=O)COC(=O)Cc3ccc(Cl)cc3Cl)n2)cc1 | 2.3% (inactive) |
| Cc1cc(=O)oc2c(C(=O)c3ccccc3)c(OCC(N)=O)ccc12 | 5.39% (inactive) |
| O=[N+]([O-])c1ccc2c(c1)Nc1nc3ccccc3nc1N2 | -4.07% (inactive) |
| COc1ccccc1NC(=O)COC(=O)CNC(=O)C1CCCCC1 | 8.04% (inactive) |
| O=C(c1ccco1)N1CCN(C(=S)Nc2cc(F)cc(F)c2)CC1 | 2.74% (inactive) |
| CCCCNC(=O)c1ccccc1NC(=O)c1ccccc1N(C)S(C)(=O)=O | -5.03% (inactive) |
| CCOC(=O)c1sc(NC(=O)c2ccncc2)nc1C | 88.2% (active) |

| SMILES | inhibition |
| --- | --- |
| CN(C)C(=O)c1ccc(NC(=O)COC(=O)c2cc3c(s2)CCCCC3)cc1 | -5.57% (inactive) |
| COc1ccc(S(=O)(=O)Nc2ccc(F)cc2)c(C)c1C | 3.56% (inactive) |
| CCN(C(=O)COc1cccnc1[N+](=O)[O-])C1CCS(=O)(=O)C1 (stereo not given) | 1.37% (inactive) |
| O=C(Cn1cc(C(=O)C2CC2)c2ccccc21)Nc1ccccc1Cl | 5.51% (inactive) |
| Cc1cc(C(=O)Nc2nnc(C3CC3)s2)c(C)s1 | 74.1% (active) |
| O=c1ccnc(Nc2ccc(Cl)cc2)[nH]1 | -3.3% (inactive) |
| CC(C)c1ccc(C(=O)OC2CCOC2=O)cc1 (stereo not given) | 2.09% (inactive) |
| O=C(c1ccncc1)c1ccc([N+](=O)[O-])cc1 | -5.02% (inactive) |
| Cc1ccc(CNC(=O)[C@@H](NC(=O)Cc2ccccc2)C(C)C)cc1 | 2.25% (inactive) |
| Cc1nn(CC(=O)Nc2ccc(F)cc2)c(=O)c2ccccc12 | 1.21% (inactive) |
| O=C(N/N=C/c1ccc(OC(=O)c2ccccc2Cl)cc1)c1ccc(O)cc1 | 1.64% (inactive) |
| Cc1[nH]n(-c2ccccc2)c(=O)c1N=Nc1ccccc1C(=O)N1CCCCC1 | -1.4% (inactive) |
| O=C(NN1C(=O)C2C3C=CC(O3)C2C1=O)c1ccccc1 (stereo not given) | -0.512% (inactive) |
| Cc1ccc(NC(=O)CN(C)C(=O)c2ccc(Cl)c(S(=O)(=O)NCc3ccco3)c2)cc1 | -1.14% (inactive) |
| COc1ccc(-c2cn3ccc(C)cc3n2)cc1 | 95.5% (active) |
| O=C(CCN1C(=O)c2ccccc2C1=O)NNC(=O)c1ccc(Cl)cc1Cl | -11.3% (inactive) |
| CC(C)CC(O)C1CCN(C(=O)CCc2nnc(-c3ccc4c(c3)OCO4)o2)CC1 (stereo not given) | -8.01% (inactive) |
| CCCCNC(=O)N1CCN(S(C)(=O)=O)CC1 | -11% (inactive) |
| Cc1[nH]n(C)c(=O)c1N=Nc1ccc(S(C)(=O)=O)cc1 | -4.34% (inactive) |
| Nc1ccc(N=Nc2ccccc2Cl)c(N)n1 | 72.7% (active) |
| Cc1cnc(NC(=O)C2CCCC2)s1 | -0.598% (inactive) |
| COc1ccc(/C=N/OCC(=O)N(Cc2ccccc2)c2ccccc2C(=O)O)cc1 | -0.249% (inactive) |
| CCOc1ccc(C(O)Cn2c(=N)n(CCN3CCCCC3)c3ccccc32)cc1 (stereo not given) | 4.64% (inactive) |
| COc1cc(/C=C2\Oc3ccc(C#Cc4ccc(O)cc4)cc3C2=O)cc(OC)c1 | 5.28% (inactive) |
| CCN(CC)CCn1c2c(c(SCC(=O)Nc3nc4ccccc4s3)nc1=O)CCCC2 | 3.66% (inactive) |

| SMILES | inhibition |
| --- | --- |
| CC(C)(C)OC(=O)C[C@@H]1C/C=C\C[C@H](CC(=O)N[C@@H](CO)Cc2ccccc2)C(=O)N[C@H](Cc2ccccc2)COC1=O | -7.09% (inactive) |
| COc1cccc(NC(=O)COC(=O)/C=C/c2ccco2)c1 | -1.22% (inactive) |
| CCCC(C(=O)n1nc(C)cc1C)C(NS(=O)(=O)c1ccc(C)cc1)c1ccccc1 (stereo not given) | -2.3% (inactive) |
| Cc1nc(-c2ccc([N+](=O)[O-])cc2)c(-c2ccccc2)o1 | -11% (inactive) |
| COc1ccc(-c2nc(-c3ccccc3)no2)c(OC)c1 | 98% (active) |
| O=C(Nc1c2c(nn1-c1ccccc1)CS(=O)(=O)C2)C1CCCC1 | -3.98% (inactive) |
| Cc1cc(C(=O)CCl)c(C)n1CC1COc2ccccc2O1 (stereo not given) | -8.88% (inactive) |
| CN(C)CCCN(C(=O)c1ccc(S(=O)(=O)N2CCCCCC2)cc1)c1nc2cc3c(cc2s1)OCCO3 | 6.61% (inactive) |
| N#Cc1ccc(OCc2nnc(-c3ccc([N+](=O)[O-])cc3)o2)cc1 | 7.85% (inactive) |
| COc1ccc(/C=C2\SC(=O)N(CCC(=O)NCCCn3ccnc3)C2=O)cc1 | -11.9% (inactive) |
| O=C(Nc1ccc2c(c1)CCC2)c1ccc(Br)s1 | 61.5% (active) |
| CCOC(=O)C1(Cc2cccc(OC)c2)CCN(Cc2csc(C(C)=O)c2)CC1 | -11.2% (inactive) |
| CC(C)CCN1C(=O)c2ccc(C(=O)Nc3cccc(S(N)(=O)=O)c3)cc2C1=O | -8.58% (inactive) |
| c1ccc(-c2noc(-c3cccs3)n2)nc1 | 88.9% (active) |
| O=C(CCCCCn1c(=S)[nH]c2ccsc2c1=O)NC1CCCCC1 | 0.315% (inactive) |
| Cc1ccccc1Nc1nc(-c2cccnc2)cs1 | 44% (inactive) |
| O=[N+]([O-])c1ccc(C=Nc2ccc(Cl)cc2Cl)s1 | 59.6% (active) |
| COc1cccc(/C=C/C(=O)OCC(=O)N2CCN(c3ccccc3)CC2)c1 | -5.84% (inactive) |
| CC(OC(=O)c1ccc(NS(=O)(=O)c2ccc3[nH]c(=O)[nH]c3c2)cc1)C(=O)Nc1cccc(Cl)c1Cl (stereo not given) | -9.53% (inactive) |
| CCOc1ccccc1N1C(=O)CC(Sc2nccc(C)n2)C1=O (stereo not given) | 1.56% (inactive) |
| O=C(CSc1nc2ncccc2[nH]1)Nc1ccc2c(c1)OCCO2 | -1.02% (inactive) |
| Cc1ccc(/C=N/NC(=S)NC2CCCCC2)o1 | -5.05% (inactive) |
| CC(C)CN(C(=O)CSc1nncn1C)C1CCS(=O)(=O)C1 (stereo not given) | -3.63% (inactive) |
| Fc1cccc(Cl)c1COc1ccc(-c2nnco2)cc1 | -0.803% (inactive) |
| COc1ccc(C(=O)Nc2ccc(F)cc2F)cc1 | 65.2% (active) |

| SMILES | inhibition |
| --- | --- |
| CC(=O)Nc1cccc(C(=O)OCC(=O)c2ccc3c(c2)OCO3)c1 | 67.1% (active) |
| COc1ccc(C)cc1N(C)C(=O)c1coc(=O)c2ccccc12 | -8.47% (inactive) |
| CCOc1ccc(-n2c(SCC(N)=O)nnc2-c2ccco2)cc1 | -1.84% (inactive) |
| Cc1ccc(Nc2nc(Cl)c(C=O)s2)cc1 | 67.8% (active) |
| COC(=O)c1ccc(C)c(NC(=O)C2CC(=O)N(C3CCCC(C)C3C)C2)c1 (stereo not given) | -6.55% (inactive) |
| Cc1ccc(C)c(NC(=O)NNC(=O)c2ccc3ccccc3c2O)c1 | -2.4% (inactive) |
| Cc1ccc(C)c(NC(=O)CN(C)C(=O)c2ccc3ncsc3c2)c1 | -13.6% (inactive) |
| Fc1ccc(COc2cccc(-c3n[nH]c(=S)o3)c2)cc1 | 26.4% (inactive) |
| O=C(Nc1nnc(S(=O)(=O)N2CCCCCC2)s1)c1cccc(Br)c1 | 71.5% (active) |
| CC(=O)c1cnn(-c2cc(Oc3ccc(F)cc3)ncn2)c1C | 9.6% (inactive) |
| COc1ccc(-c2cc3ccc(OCc4nn[nH]n4)cc3oc2=O)cc1 | 39.6% (inactive) |
| CCC(C)Cn1c(O)cc2nn(-c3nc4ccccc4s3)c(=O)c-2c1C (stereo not given) | 48% (inactive) |
| CCOC(=O)N1CCN(C(=O)Cn2cnc3ccccc3c2=O)CC1 | -8.63% (inactive) |
| COc1cc2ccccc2cc1C(=O)Nc1nc(C)c(C(C)=O)s1 | -0.787% (inactive) |
| Cc1ccsc1C(=O)OCC(=O)c1cc(C)n(CC2CCCO2)c1C (stereo not given) | 91.1% (active) |
| O=c1oc2ccccc2cc1-c1cn(-c2ccccc2)c(=S)[nH]1 | -12.9% (inactive) |
| CCn1nc(C)c(/C=N/NC(=O)Cc2ccc(Cl)cc2)c1C | -9.56% (inactive) |
| Cc1cc(N/C=C\C(=O)c2ccc(Cl)c(Cl)c2)no1 | -16.9% (inactive) |
| C[C@@H](C(=O)Nc1ccc2ccccc2c1)[C@@H]1C[C@@]1(C)[C@@H](NC(=O)c1cccnc1)c1ccccc1 | 13.1% (inactive) |
| Clc1ccc(-c2cc(-c3ccccn3)on2)c(Cl)c1 | 98% (active) |
| CCn1c2ccccc2c2cc(NC(=O)Nc3ccc([N+](=O)[O-])cc3C)ccc21 | -10.4% (inactive) |
| O=C(Nc1cccc(NC(=O)c2cccc(F)c2)c1)c1ccccc1 | -15.3% (inactive) |
| Cc1ccc(-c2nc(-c3ccncc3)no2)c(C)c1 | 42.8% (inactive) |
| Cc1cc(NC(=O)c2ccc(F)cc2)ccc1NC(=O)c1ccco1 | 55.5% (active) |
| O=C(CSc1cccc[n+]1[O-])NCCCc1ccccc1 | 3.26% (inactive) |
